About 480 (22%) of roughly 2,200 compounds were called active. A selection follows. Results with a measured potency or affinity are listed apart. A number with no mark means an inactive call. How the calls were made is not given here.
Test: S. Typhimurium GFP fluorescence modified counterscreen for PhoP regulon inhibitor project dose response (AID 1981);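 further: 0% = induced DMSO wells and 100% = uninduced wells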
Conditions: 4 h; series mostly up to 150 µM; inhibition: at the top concentration
With `Cc1cccc2nc(CSc3nc4ccccc4o3)cn12` the “inhibition” value was 1.89%. With `O=C(Cc1ccccc1)NC1c2ccccc2-c2ccccc21` the “inhibition” value was -8.08%. With `O=C(CSCc1ccccc1)Nc1ccc2c(c1)OCO2` the “inhibition” value was -12.3%. For `O=C(NCc1ccco1)C1CC(=O)N(CCc2ccccc2)C1` (stereo unspecified), the “inhibition” value was -2.95%. For `Cn1cccc1CC(=O)NNC(=S)Nc1ccc(Cl)cc1`, the “inhibition” value was 1.77%. For `NC1=NC(=Nc2ccc(Br)cc2)c2ccccc21`, the “inhibition” value was -1.28%. For `N#C/C=C(/N)c1ccc(Br)cc1`, the “inhibition” value was 7.34%. With `O=c1c(Cl)c(Cl)cnn1-c1ccccc1` the “inhibition” value was 12.9%. For `O=C(Cc1cn2ccsc2n1)Nc1ccccc1Oc1ccccc1`, the “inhibition” value was -11.4%. With `N#CC1=C(N)N=C(SCc2cccc3ccccc23)C(C(N)=O)C12CCCCC2` (stereo unspecified) the “inhibition” value was 34.8%. For `CCCCn1c(/N=C/c2ccccc2NS(=O)(=O)c2ccc(C)cc2)nc2ccccc21`, the “inhibition” value was 15.6%. For `CCOC(=O)C1=C(c2ccccc2)NC(SC)=C(C#N)C1c1ccco1` (stereo unspecified), the “inhibition” value was 4.7%. For `FC(F)(F)c1cccc(NC(=S)NCCN2CCOCC2)c1`, the “inhibition” value was -26%. For `Nc1nc(CSc2nc3ccccc3[nH]2)nc(N2CCOCC2)n1`, the “inhibition” value was -4.29%. In the case of `CN1/C(=C\C=N\NC(=O)c2ccccc2Br)C(C)(C)c2ccccc21`, the “inhibition” value is reported as 3.5%. With `CC(C)=CCN1CCN(Cc2ccoc2)CC1CCO` (stereo unspecified) the “inhibition” value was -23.8%. For `COc1ccc(N2C(=O)[C@@H]3[C@H](C2=O)[C@H]2c4ccccc4C=CN2[C@@H]3C(=O)Nc2ccccc2)cc1`, the “inhibition” value was 12.3%. In the case of `COc1ccc(C(C(=O)NC2CCCC2)N(C(=O)c2ccoc2C)c2cc(C)cc(C)c2)cc1` (stereo unspecified), the “inhibition” value is reported as -16.8%. In the case of `Cc1cc(C)nc(Nc2ccc(N3CCCC3)cc2)n1`, the “inhibition” value is reported as 35.5%. For `Cc1ccc(Nc2nc(N)nc(CC#N)n2)cc1`, the “inhibition” value was 12.2%. In the case of `CSc1nnc(NC(=O)CCc2ccccc2)s1`, the “inhibition” value is reported as 31.3%. With `CCN(CC)CCOc1ccc2c(c1)C(=NNC(=O)c1ccccn1)c1cc(OCCN(CC)CC)ccc1-2` the “inhibition” value was 21.5%. With `CCOC(=O)C(C)/C(C)=N/NC(=O)c1cc2ccccc2cc1O` (stereo unspecified) the “inhibition” value was 35%. For `O=C1CC(N2CCN(Cc3ccccc3)CC2)C(=O)N1c1ccccc1` (stereo unspecified), the “inhibition” value was -3.65%. With `NC(=O)c1c(N)sc2c1CCCCC2` the “inhibition” value was -4.1%. In the case of `COc1cccc(C2CC(c3ccccc3OC)n3nc(N)nc3N2)c1` (stereo unspecified), the “inhibition” value is reported as -9.32%. With `COc1ccc(CC(=O)n2nc(-c3ccccc3)nc2NCc2ccco2)cc1` the “inhibition” value was -5.7%. In the case of `CCn1c(Cc2ccccc2)nnc1SCC(=O)Nc1ccc(S(N)(=O)=O)cc1`, the “inhibition” value is reported as -19.4%. In the case of `C/C(=N\NC(=O)c1c(Cl)c(C)nn1C)c1cccc(NC(=O)COc2ccc(Cl)cc2)c1`, the “inhibition” value is reported as 0.33%. For `COc1cccc(/C=N/n2c(C)nc3ccccc3c2=O)c1O`, the “inhibition” value was 2.55%. With `Cc1cccc(C)c1OCC(=O)Nn1c(COc2ccccc2)nc2ccccc2c1=O` the “inhibition” value was -24.9%. In the case of `C=CCNC(=O)c1ccc(N(C)S(=O)(=O)c2ccc(OC)cc2)cc1`, the “inhibition” value is reported as 4.47%. For `O=C(Nc1nc2ccc(SC(F)F)cc2s1)c1ccc2c(c1)S(=O)(=O)c1ccccc1C2=O`, the “inhibition” value was -4.49%. In the case of `Oc1ccc(Nc2nc(-c3cccs3)cs2)cc1`, the “inhibition” value is reported as 30.8%. In the case of `COC(=O)c1cc(C)nc2c1C(=O)C(=O)C=C2N1CCOCC1`, the “inhibition” value is reported as 7.24%. For `Nc1ccc(Nc2ccccc2)c(Cl)c1`, the “inhibition” value was 3.59%. For `Nc1ccc(Nc2ccccc2N)cc1`, the “inhibition” value was 19%. With `O=C(OCC(=O)c1ccc(S(=O)(=O)N2CCCC2)cc1)C1=COCCO1` the “inhibition” value was 5.66%. For `O=C(NC(NC(=S)Nc1ccc(Cl)c(Cl)c1)C(Cl)(Cl)Cl)c1ccco1` (stereo unspecified), the “inhibition” value was -7.65%. For `O=C(NCc1ccco1)c1ccc(Br)s1`, the “inhibition” value was -1.93%. With `CCCCN(C)C(=O)c1cn(C)c2ccc(S(=O)(=O)N(C)C)cc2c1=O` the “inhibition” value was 5.65%. In the case of `CCOC(=O)c1cnc(SCC(=O)Nc2ccc(N3CCOCC3)c(Cl)c2)nc1N`, the “inhibition” value is reported as -2.55%. In the case of `Cc1nc(NCc2ccc3c(c2)OCO3)c2oc3ccccc3c2n1`, the “inhibition” value is reported as -17.7%. For `COc1ccc(/C=C/C(=O)NCCc2nc3ccccc3[nH]2)cc1`, the “inhibition” value was 8.18%. In the case of `CCCCn1c(/N=C/c2c[nH]c3ccccc23)nc2ccccc21`, the “inhibition” value is reported as 15.1%. For `O=C1CCc2cc(S(=O)(=O)N3CCN(c4cccc(Cl)c4)CC3)ccc2N1`, the “inhibition” value was -2.32%. With `C=CCN(C(=O)c1cccc(S(=O)(=O)N2CCN(C)CC2)c1)c1nc(-c2ccccc2)cs1` the “inhibition” value was -7.5%. For `O=C(CCC(=O)c1cccs1)OCC(=O)N1CCN(S(=O)(=O)c2ccccc2)CC1`, the “inhibition” value was -8.31%. In the case of `O=C1c2ccccc2C(=O)N1CCCc1nc2ccccc2c(=O)n1Cc1ccco1`, the “inhibition” value is reported as -21.1%. In the case of `O=C(NCCc1cn2ccccc2n1)c1ccccc1F`, the “inhibition” value is reported as 2.71%. In the case of `O=C(c1ccco1)[C@@H]1[C@@H]2C(=O)N(c3ccc(F)cc3)C(=O)[C@@H]2[C@H]2C=Cc3ccccc3N21`, the “inhibition” value is reported as 29.2%. For `Clc1ccc(-c2csc3ncnc(N4CCc5ccccc5C4)c23)cc1`, the “inhibition” value was -12.2%. For `CCCCN(C(=O)NC(=O)Nc1nc2ccc(OC)cc2s1)S(C)(=O)=O`, the “inhibition” value was 17%. For `c1csc(C2Nc3ccccc3-c3nc4ccccc4n32)c1` (stereo unspecified), the “inhibition” value was 19.2%. With `c1ccc(CSc2snnc2-c2ccccc2)cc1` the “inhibition” value was -3.35%. With `O=C(Cc1c[nH]c2ccccc12)N/N=C/c1ccc(F)cc1` the “inhibition” value was -10.3%.

Source: PubChem BioAssay AID1981 (Southern Research Specialized Biocontainment Screening …, 2009)
